The supplement of paper PMC12350171
Counter-ions that a name gives are not always drawn.

System: P. vulgatus WT
Test: growth AUC normalised to DMSO control (median) (fraction of control); higher = less growth inhibition, active = hit call of the paper
Settings: 20 µM;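 active = normalised median growth AUC below 0.1 of DMSO control; inactive = AUC 0.1 or higher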
How it was run: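 After two overnight anaerobic passages, strains were inoculated at OD578 0.01 into mGAM in 96-well plates containing approved-drug library compounds at 20 μM and 1% DMSO. Growth was followed by reading OD578 hourly for 24 h within an anaerobic incubator. Area under the curve, taken by the trapezoidal rule up to the start of stationary phase, was normalised to same-plate vehicle wells, and the median of three biological replicates is listed.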
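Further: active when median AUC fell below 0.1.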

| SMILES | growth AUC normalised to DMSO control |
| --- | --- |
| Cc1cc(/C=C/c2ccc3cc(N(C)C)ccc3[n+]2C)c(C)n1-c1ccccc1 [Pyrvinium pamoate] | 1.08 (inactive) |
| CN1CCN(c2c(F)cc3c(=O)c(C(=O)O)cn(CCF)c3c2F)CC1 [Fleroxacin] | 0.585 (inactive) |
| CC(C)OC(=O)C(C)(C)Oc1ccc(C(=O)c2ccc(Cl)cc2)cc1 [Fenofibrate] | 1.01 (inactive) |
| Cc1cn([C@H]2C[C@H](N=[N+]=[N-])[C@@H](CO)O2)c(=O)[nH]c1=O [Zidovudine] | 0.986 (inactive) |
| CCC1(c2ccccc2)C(=O)NCNC1=O [Primidone] | 1 (inactive) |
| COc1ccnc(C[S+]([O-])c2nc3cc(OC(F)F)ccc3[nH]2)c1OC (configuration not stated) [Pantoprazole sodium] | 0.998 (inactive) |
| CO/N=C1\CN(c2nc3c(cc2F)c(=O)c(C(=O)O)cn3C2CC2)CC1CN (configuration not stated) [Gemifloxacin mesylate] | 0.0136 (active) |
| O=C(C1CCCCC1)N1CC(=O)N2CCc3ccccc3C2C1 (configuration not stated) [Praziquantel] | 1.03 (inactive) |
| CC(/C=C1\SC(=S)N(CC(=O)O)C1=O)=C\c1ccccc1 [Epalrestat] | 1.05 (inactive) |
| CC(=O)Oc1ccc(C(c2ccc(OC(C)=O)cc2)c2ccccn2)cc1 [Bisacodyl] | 1.04 (inactive) |
| Cn1c(=O)c2[nH]cnc2n(C)c1=O [Aminophylline] | 1.05 (inactive) |
| N[C@@H](Cc1ccc(O)c(O)c1)C(=O)O [Levodopa] | 0.996 (inactive) |
| CCCSS/C(CCO)=C(/C)N(C=O)Cc1cnc(C)nc1N [Prosultiamine] | 1.06 (inactive) |
| O=P(O)(O)C(O)(Cc1cccnc1)P(=O)(O)O [Risedronic acid monohydrate] | 0.999 (inactive) |
| NCCc1c[nH]cn1 [Histamine dihydrochloride] | 0.979 (inactive) |
| O=C(NCCCN1CCOCC1)c1ccc(Cl)cc1 [Eprobemide] | 1.03 (inactive) |

| SMILES | growth AUC normalised to DMSO control |
| --- | --- |
| CC[C@H]1OC(=O)C[C@@H](O)[C@H](C)[C@@H](O[C@@H]2O[C@H](C)[C@@H](O[C@H]3C[C@@](C)(O)[C@@H](O)[C@H](C)O3)[C@H](N(C)C)[C@H]2O)[C@@H](CC=O)C[C@@H](C)C(=O)/C=C/C(C)=C/[C@@H]1CO[C@@H]1O[C@H](C)[C@@H](O)[C@@H](OC)[C@H]1OC [Tylosin] | 0.0123 (active) |
| Cc1ncc(C[n+]2csc(CCO)c2C)c(N)n1 [Thiamine hydrochloride] | 0.981 (inactive) |
| CCOc1cc(N)c(Cl)cc1C(=O)NCC1CN(Cc2ccc(F)cc2)CCO1 (configuration not stated) [Mosapride] | 0.981 (inactive) |
| CCN1CCN(C(=O)N[C@@H](C(=O)N[C@@H]2C(=O)N3[C@@H]2SC(C)(C)[C@@H]3C(=O)O)c2ccccc2)C(=O)C1=O [Piperacillin sodium salt] | 0.0163 (active) |
| NNc1nncc2ccccc12 [Hydralazine hydrochloride] | 1.04 (inactive) |
| C=C(CC)C(=O)c1ccc(OCC(=O)O)c(Cl)c1Cl [Ethacrynic acid] | 1.01 (inactive) |
| CC(NN)c1ccccc1 (configuration not stated) [Mebanazine] | 0.871 (inactive) |
| Nc1nc2[nH]cc(CCc3ccc(C(=O)N[C@@H](CCC(=O)O)C(=O)O)cc3)c2c(=O)[nH]1 [Pemetrexed disodium] | 1.04 (inactive) |
| Cc1ncc([N+](=O)[O-])n1CCO [Metronidazole] | 0.0126 (active) |
| Cc1[nH]cnc1CN1CCc2c(c3ccccc3n2C)C1=O [Alosetron hydrochloride] | 0.999 (inactive) |
| CCOc1ccccc1C(N)=O [Ethenzamide] | 1.03 (inactive) |
| CC(C)NC[C@H](O)COc1cccc2ccccc12 [(S)-(-)-Propranolol hydrochloride] | 1.06 (inactive) |
| C[C@H](O)[C@H](O)[C@H]1CNc2[nH]c(N)nc(=O)c2N1 [Sapropterin dihydrochloride] | 1.05 (inactive) |
| CN(CCCN1c2ccccc2CCc2ccccc21)CC(=O)c1ccc(Cl)cc1 [Lofepramine] | 0.964 (inactive) |
| CC(C)NC[C@@H](O)COc1cccc2ccccc12 [(R) Propranolol hydrochloride] | 0.988 (inactive) |
| C[C@H]1[C@H](NC(=O)/C(=N\OC(C)(C)C(=O)O)c2csc(N)n2)C(=O)N1S(=O)(=O)O [Aztreonam] | 0.134 (inactive) |
